Assay [1] can be described thus: Cell Viability - Mesenchymal (AID 546).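 Further: cells exposed to compound for 40 hours before reading; 0% = DMSO only and -100% = 100 µM tamoxifen.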 The following applies: mesenchymal cells viability, qHTS; activity change, negative = cytotoxicity: at 91.7 µM (top of the series). Summed up: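 CellTiter-Glo luminescence (intracellular ATP, 20 min room temperature) after 40 hr compound exposure at 37 °C of 1000 glomerulus-derived human kidney mesenchymal cells/well; AC50 values obtained by fitting qHTS concentration-response data to the Hill equation.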
In general terms: Quantitative high-throughput screening tests each substance at several concentrations.

Assay [2] addresses 3',5'-cyclic-AMP phosphodiesterase 4B (Homo sapiens) (UniProt Q07343). In words: qHTS Assay for Inhibitors of PDE-IV (AID 607; active means well fitted activation curve with a large enough effect in the main read-out, with a control signal flat, not every such curve was filed as active; further: % of control where 0% means no effect). Summed up: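 HEK293 ACTOne cells with CNG channel (1000/well), endogenous PDE4; membrane potential dye, compounds up to 22.9 uM final. Fluorescence Ex 535/Em 590; RO 20-1724 (100 uM final) as reference.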
Assay [3] can be described thus: Cellular Toxicity (caspase-3) HUV-EC-C (AID 656).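 Further: 0% = DMSO basal and 100% = 100 µM tamoxifen.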 Summed up: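 Concentration-dependent caspase 3/7 induction was assessed in HUV-EC-C cells exposed for 16 hours. Data scaled between DMSO and tamoxifen (100 uM) controls.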
The nature of assay [4]: Cellular Toxicity (caspase-3) SHSY5Y (AID 657). Summed up:
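Readout: caspase-cleaved peptide-aminoluciferin substrate driving luciferase light in SH-SY5Y neuroblastoma cells after 16 h treatment. Response normalized to DMSO and 10 uM staurosporine controls.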

The nature of assay [5]: Cellular Toxicity (caspase-3) BJ (AID 658).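 Further: 0% = DMSO basal and 100% = 10 µM staurosporine.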 Summed up: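 Caspase-Glo 3/7 luminescence, read 1 hr after reagent at room temperature, in normal BJ fibroblasts exposed 16 hours at 37 °C. AC50 values from Hill-equation concentration-response, scaled between DMSO basal and 10 uM staurosporine as 100%.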
Assay [6] is described as follows: Cellular Toxicity (caspase-3) MRC-5 (AID 659).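 Further: 0% = DMSO basal and 100% = 10 µM staurosporine.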 To be noted: Potency: caspase-3 activation. Summed up:
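Luminescent Caspase-Glo 3/7 read-out (1 h, room temperature) after a 16 h, 37 °C compound exposure of MRC-5 lung fibroblasts at 1500 cells/well. Concentration-response AC50 from Hill equation; 0% DMSO, 100% 10 uM staurosporine.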

The nature of assay [7]: Cellular Toxicity (caspase-3) Mesangial (AID 660).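 Further: combined caspase 3 and 7 activity read by Caspase-Glo luminescence; cells exposed to compound for 16 h before the caspase read.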 An outline of the steps: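 AC50 values come from Hill-equation fits of caspase 3/7 activation, measured as Caspase-Glo luminescence in human glomerular mesangial cells exposed to compound for 16 h at 37 °C; 100% set by 100 uM tamoxifen.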
A short description of assay [8]: Cellular Toxicity (caspase-3) SK-N-SH (AID 661).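 Further: 0% = DMSO basal and 100% = 10 µM staurosporine.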 Summed up: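 Apoptosis readout in SK-N-SH neuroblastoma: Caspase-Glo 3/7 luminescence following 16 hr treatment in complete culture medium. Normalization used DMSO and 10 uM staurosporine controls.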
The nature of assay [9]: Cellular Toxicity (caspase-3) Hek293 (AID 664).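 Further: cells exposed to compound for 16 h at 37 °C before readout.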 Summed up:
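Apoptosis readout: Caspase-Glo 3/7 signal in human HEK293 cells following 16-hour compound incubation. Responses scaled between DMSO baseline and 100 uM tamoxifen.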

Assay [10] is described as follows: Cellular Toxicity (caspase-3) N2a (AID 665).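 Further: compound exposure lasted 16 h at 37 °C before readout.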 To be noted: Potency: caspase-3 activation. Summed up:
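Concentration-response qHTS: compound-induced caspase-3/7 luminescence in N2a cells (16 h, 37 °C), relative to DMSO and 10 uM staurosporine controls; AC50 obtained using the standard Hill equation.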

Assay [11] addresses Guanine nucleotide-binding protein G(i) subunit alpha-1 (Homo sapiens) (UniProt P63096). In words: qHTS Assay for Inhibitors of RGS12 GoLoco Motif Activity (Green Fluorophore) (AID 879).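 Further: 0% = labeled peptide with Gαi1 and full inhibition = labeled peptide alone without protein; negative values mean loss of peptide binding seen as reduced polarization.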 An outline of the steps: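 A drop in FITC polarization marked displacement of the FITC-tagged RGS12 GoLoco peptide (10 nM) from Gαi1 (50 nM). Compounds were incubated 10 min at room temperature in Tris pH 7.5 buffer containing 150 mM NaCl, 0.1 mM GDP and 0.05% NP40; unlabeled peptide titration served as control.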

Assay [12] has as its target Cytochrome P450 2C9 (Homo sapiens) (UniProt P11712). The assay is described as follows: qHTS Assay for Inhibitors and Substrates of Cytochrome P450 2C9 (AID 883). Further: on the % scale 0 is the no-effect control and ±100 the full control effect; nearly all actives have a fitted effect of over 60% in size. An outline of the steps:
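Inhibition of CYP2C9 is scored as loss of luminescence, with 57uM sulphaphenazole defining 100% inhibition. Substrate Luciferin-H is used at 100uM, equal to its KM; enzyme at 10nM in 25mM KPO4, 60 min at 37C with NADPH regeneration.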

Assay [13] has as its target Cytochrome P450 2D6 (Homo sapiens) (UniProt P10635). The assay is described as follows: qHTS Assay for Inhibitors and Substrates of Cytochrome P450 2D6 (AID 891).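 Further: luciferin methyl ether substrate demethylated by CYP2D6 with NADPH regeneration; on the % scale 0 is the no-effect control and ±100 the full control effect; nearly all actives have a fitted effect of over 60% in size.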 An outline of the steps: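 Luminescent read-out of luciferin formed by 5 nM human CYP2D6 demethylating 30 uM Luciferin-ME EGE (Km level) over 60 min at room temperature after NADPH regeneration addition. Data normalized to full inhibition by 1.43 uM quinidine.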

Assay [14] is described as follows: qHTS Assay for Identification of Small Molecule Antagonists for NFkB Signaling Pathway (AID 895; active means well fitted inhibition curve with a large enough effect in the signal ratio, with a control signal flat, not every such curve was filed as active; the % refers to the signal ratio; further: potency means the concentration at half of the fitted maximal effect). Summed up: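 Beta-lactamase reporter read-out (460 and 530 nm emission ratio, 405 nm excitation, 2 hrs substrate loading RT) after 5 hr stimulation with 10 pM TNF alpha in compound-treated NFkB-bla ME-180 cells in low-serum medium.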
The target in assay [15] is Cytochrome P450 2C19 (Homo sapiens) (UniProt P33261). In words: qHTS Assay for Inhibitors and Substrates of Cytochrome P450 2C19 (AID 899). Further: on the % scale 0 is the no-effect control and ±100 the full control effect; nearly all actives have a fitted effect of over 60% in size. An outline of the steps:
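5nM enzyme + 10uM Luciferin-H EGE (=KM), 50mM KPO4; cpd pin-transferred, 10 min 37C; NADPH regen, 60 min 37C; stopped w/ luciferin detection reagent, 20 min; luminescence. Normalized to 57uM ketoconazole (AC100).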

The nature of assay [16]: Cellular Toxicity (caspase-3) H-4-II-E (AID 663).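 Further: cells exposed to compound for 16 hr before readout; 0% = DMSO basal and 100% = 100 µM tamoxifen.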 The following applies: Potency: caspase-3 activation. An outline of the steps: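 Caspase 3/7 activation measured by luminescent aminoluciferin substrate cleavage after 16 hr compound treatment of H-4-II-E cells in complete medium. Increase normalized between DMSO (basal) and 100 uM tamoxifen (100%); Hill-equation AC50 from concentration-response.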

The nature of assay [17]: Cellular Toxicity (caspase-3) NIH 3T3 (AID 666).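 Further: 0% = DMSO basal and 100% = 100 µM tamoxifen stimulation.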 Summed up: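 Activity: caspase-3/7 induction, NIH 3T3 cells, 16 hr treatment at 37°C, luminescent Caspase-Glo detection; AC50 via Hill equation.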
Assay [18] can be described thus: Confirmation and Secondary Assay for Modulators of Hemoglobin Beta Chain Splicing at IVS2 654 locus (AID 910).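 Further: HeLa cells stably carrying EGFP split by mutant beta-globin IVS2-654 intron; per-well total GFP intensity by laser scanning cytometry after 2-day treatment; % of control where 0% means no effect.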 Summed up:
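Readout: per-well total peak green fluorescence (488 nm ex, 500–520 nm em) from objects 5–250 µm, reflecting correct splicing of an EGFP-654 reporter. Compounds were applied for 2 days at 37 °C to overnight-plated HeLa EGFP-654 cells; controls were DMSO and 500 nM IVS2-654 PNA.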

Assay [19] addresses Cytochrome P450 3A4 (Homo sapiens) (UniProt P08684). The assay is described as follows: qHTS Assay for Inhibitors and Substrates of Cytochrome P450 3A4 (AID 884). Further: nearly all actives have a fitted effect of over 50% in size. Further: potency means the concentration at half of the fitted maximal effect. Summed up: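 Luminescent readout of luciferin produced by CYP3A4 (20 nM) dealkylation of Luciferin-PPXE, 25 uM (its KM). NADPH-driven reaction ran 60 min at RT after 10 min compound preincubation; data scaled to 57 uM ketoconazole as 100% inhibition.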

Values without a mark were called inactive. Results filed as inconclusive are left out. Active and inactive are the calls of the source. Unless noted, the call rests on the fitted dose curve; in most records, active means well fitted curve in the direction sought with a large enough effect; inconclusive means small, poorly fitted or top-dose-only effect, or another doubt; inactive means no such curve, though single readings can be large; an effect the other way counts as inactive or inconclusive.

Chain of Cytochrome P450 3A4 (Homo sapiens) (P08684 whole entry, looked up): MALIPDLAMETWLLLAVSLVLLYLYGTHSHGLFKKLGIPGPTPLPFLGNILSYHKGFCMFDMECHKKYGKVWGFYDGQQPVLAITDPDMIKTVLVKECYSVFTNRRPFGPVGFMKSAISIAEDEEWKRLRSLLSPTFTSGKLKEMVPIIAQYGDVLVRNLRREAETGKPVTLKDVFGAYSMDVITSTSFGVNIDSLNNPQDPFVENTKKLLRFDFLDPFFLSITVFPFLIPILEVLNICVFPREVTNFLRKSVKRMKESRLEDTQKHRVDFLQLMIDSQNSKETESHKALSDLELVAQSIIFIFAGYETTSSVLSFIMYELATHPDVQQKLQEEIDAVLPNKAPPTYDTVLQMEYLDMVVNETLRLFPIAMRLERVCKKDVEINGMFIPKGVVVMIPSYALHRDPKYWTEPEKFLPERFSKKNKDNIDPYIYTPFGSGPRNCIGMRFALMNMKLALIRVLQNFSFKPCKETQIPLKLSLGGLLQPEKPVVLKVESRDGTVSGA
Chain of Guanine nucleotide-binding protein G(i) subunit alpha-1 (Homo sapiens) (P63096 whole entry, looked up): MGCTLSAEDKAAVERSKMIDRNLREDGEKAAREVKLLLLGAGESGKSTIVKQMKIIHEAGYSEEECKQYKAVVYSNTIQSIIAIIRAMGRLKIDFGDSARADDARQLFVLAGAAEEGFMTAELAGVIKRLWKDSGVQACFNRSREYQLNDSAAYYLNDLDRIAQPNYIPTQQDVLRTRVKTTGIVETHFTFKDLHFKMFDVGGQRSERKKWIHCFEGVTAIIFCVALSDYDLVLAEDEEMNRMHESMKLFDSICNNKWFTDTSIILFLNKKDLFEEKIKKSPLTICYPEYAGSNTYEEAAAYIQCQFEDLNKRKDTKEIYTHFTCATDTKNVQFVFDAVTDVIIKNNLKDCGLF
Chain of 3',5'-cyclic-AMP phosphodiesterase 4B (Homo sapiens) (Q07343 whole entry, looked up): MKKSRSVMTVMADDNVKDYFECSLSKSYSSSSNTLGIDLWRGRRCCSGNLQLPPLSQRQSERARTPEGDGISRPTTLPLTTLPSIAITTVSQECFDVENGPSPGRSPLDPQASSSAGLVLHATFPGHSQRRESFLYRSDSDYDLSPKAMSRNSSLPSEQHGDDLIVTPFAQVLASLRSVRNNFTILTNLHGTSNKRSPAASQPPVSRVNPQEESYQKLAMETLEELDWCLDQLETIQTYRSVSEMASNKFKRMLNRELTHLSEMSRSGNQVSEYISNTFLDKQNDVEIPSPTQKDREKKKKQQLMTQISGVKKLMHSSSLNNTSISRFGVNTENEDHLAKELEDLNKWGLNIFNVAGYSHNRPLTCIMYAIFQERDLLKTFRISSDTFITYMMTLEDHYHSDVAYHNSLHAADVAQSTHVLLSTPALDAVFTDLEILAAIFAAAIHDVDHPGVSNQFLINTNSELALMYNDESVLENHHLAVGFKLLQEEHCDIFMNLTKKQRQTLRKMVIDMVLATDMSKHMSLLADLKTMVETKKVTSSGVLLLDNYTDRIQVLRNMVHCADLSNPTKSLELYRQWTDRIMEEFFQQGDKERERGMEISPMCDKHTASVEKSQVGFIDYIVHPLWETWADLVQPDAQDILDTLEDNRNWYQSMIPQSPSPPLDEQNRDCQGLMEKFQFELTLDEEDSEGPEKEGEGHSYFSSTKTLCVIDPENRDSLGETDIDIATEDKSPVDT
Chain of Cytochrome P450 2C9 (Homo sapiens) (P11712 whole entry, looked up): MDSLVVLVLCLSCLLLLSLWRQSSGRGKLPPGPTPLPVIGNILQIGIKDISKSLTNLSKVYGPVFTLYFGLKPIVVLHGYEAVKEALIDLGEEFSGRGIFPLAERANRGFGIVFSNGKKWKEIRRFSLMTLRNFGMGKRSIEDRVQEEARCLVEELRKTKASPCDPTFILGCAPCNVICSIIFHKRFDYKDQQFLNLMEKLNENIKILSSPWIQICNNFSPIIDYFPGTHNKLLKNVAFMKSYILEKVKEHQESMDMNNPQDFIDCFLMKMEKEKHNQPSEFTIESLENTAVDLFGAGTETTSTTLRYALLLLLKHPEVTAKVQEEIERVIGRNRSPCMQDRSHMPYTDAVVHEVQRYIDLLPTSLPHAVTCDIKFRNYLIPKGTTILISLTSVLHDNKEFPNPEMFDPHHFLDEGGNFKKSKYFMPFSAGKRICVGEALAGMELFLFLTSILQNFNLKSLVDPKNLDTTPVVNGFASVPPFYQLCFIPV
Chain of Cytochrome P450 2D6 (Homo sapiens) (P10635 whole entry, looked up): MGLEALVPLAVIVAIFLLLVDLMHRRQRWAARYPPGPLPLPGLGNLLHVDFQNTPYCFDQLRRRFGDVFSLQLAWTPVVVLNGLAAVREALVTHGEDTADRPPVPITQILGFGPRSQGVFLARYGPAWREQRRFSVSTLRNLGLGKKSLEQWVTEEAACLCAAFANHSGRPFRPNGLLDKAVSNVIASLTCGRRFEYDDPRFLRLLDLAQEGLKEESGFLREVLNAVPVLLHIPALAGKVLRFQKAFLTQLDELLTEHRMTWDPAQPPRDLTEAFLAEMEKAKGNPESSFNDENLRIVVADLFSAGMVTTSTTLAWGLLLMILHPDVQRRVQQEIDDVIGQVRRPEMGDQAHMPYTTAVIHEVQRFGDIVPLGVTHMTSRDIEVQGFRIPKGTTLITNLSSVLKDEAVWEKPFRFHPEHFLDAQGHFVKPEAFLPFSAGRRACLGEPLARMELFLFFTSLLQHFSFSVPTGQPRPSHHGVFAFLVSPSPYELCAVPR
Chain of Cytochrome P450 2C19 (Homo sapiens) (P33261 whole entry, looked up): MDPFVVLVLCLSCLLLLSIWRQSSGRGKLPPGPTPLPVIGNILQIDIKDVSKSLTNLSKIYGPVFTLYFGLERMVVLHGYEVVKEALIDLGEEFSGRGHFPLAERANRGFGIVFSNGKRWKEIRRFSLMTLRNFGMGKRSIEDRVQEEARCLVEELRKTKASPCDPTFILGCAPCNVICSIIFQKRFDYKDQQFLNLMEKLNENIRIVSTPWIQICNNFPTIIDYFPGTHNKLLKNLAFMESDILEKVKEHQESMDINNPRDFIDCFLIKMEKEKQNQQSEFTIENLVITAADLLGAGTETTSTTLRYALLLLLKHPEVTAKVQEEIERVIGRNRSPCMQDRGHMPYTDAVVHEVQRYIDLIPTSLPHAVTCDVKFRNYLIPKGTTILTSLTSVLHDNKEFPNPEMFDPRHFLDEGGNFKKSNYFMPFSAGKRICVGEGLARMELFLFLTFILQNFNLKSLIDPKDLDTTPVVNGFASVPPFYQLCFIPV

`Oc1ccc(O)cc1`: the activity change, negative = cytotoxicity in assay [1] was -96.1% (active). Moreover, the result in [2], in assay [3], in [5], in assay [7], in assay [9] and in assay [11] was inactive. Besides, the Potency entry in assay [4], in assay [6], in assay [8], in assay [10], in [12] and in assay [13] was “inactive” each time. In addition, the Potency result in [15] was “inactive”. The Potency in [14] is 10 µM (active).

For the molecule `CCCCCCc1ccc(O)cc1O`, the activity change, negative = cytotoxicity in assay [1] is -9.3%. Further, the result in [3], in [5], in assay [7], in [9] and in assay [18] was inactive. Besides, the Potency result in assay [4], in assay [6], in assay [8], in assay [16], in assay [10] and in assay [17] was “inactive” throughout.

Regarding `NCCc1ccn[nH]1`, in assay [2], the outcome was inactive.

`Oc1cc(O)c2c(c1)O[C@H](c1ccc(O)c(O)c1)[C@H](O)C2`: the call in assay [2] and in [11] was inactive.

For the molecule `CN(C)/N=N/c1nc[nH]c1C(N)=O`, the activity change, negative = cytotoxicity in assay [1] is -2.47%. Moreover, the call in assay [3], in assay [5], in assay [7], in assay [9] and in assay [18] was inactive. In addition, the Potency entry in assay [4], in [6], in assay [8], in assay [16], in [10] and in [17] was “inactive” each time. The Potency entry in assay [19] was “inactive”.

Regarding `C[C@]12CC[C@@H]3c4ccc(O)cc4CC[C@H]3[C@@H]1CC[C@@H]2O`, the activity change, negative = cytotoxicity in assay [1] is -23.1%. Moreover, the outcome in assay [3], in assay [5], in assay [7], in assay [9] and in assay [11] was inactive. For the same molecule, the Potency entry in [4], in assay [6], in assay [8], in [16], in [10] and in assay [17] was “inactive” throughout. For the same molecule, the Potency entry in assay [19] is “inactive”.

`CC(=O)O[C@]1(C(C)=O)CC[C@H]2[C@@H]3C[C@H](C)C4=CC(=O)CC[C@]4(C)[C@H]3CC[C@@]21C`: the activity change, negative = cytotoxicity in [1] is -6.64%. In addition, the molecule was called inactive in [3], in [5] and in assay [7]. Also, the Potency result in assay [4], in assay [6], in assay [8], in [16], in assay [10] and in assay [17] was “inactive” throughout. For the same molecule, the Potency in assay [19] was 15.8 µM (active).

`Oc1c(Cl)cc(Cl)cc1Sc1cc(Cl)cc(Cl)c1O`: the activity change, negative = cytotoxicity in assay [1] was -28.4%. For the same molecule, the molecule was called inactive in [3], in assay [5], in assay [7] and in assay [18]. Moreover, the Potency entry in [4], in assay [6], in assay [8], in assay [16], in [10] and in assay [17] was “inactive” each time.

For the origin of these results see PubChem BioAssay (NCATS).
